Experimental data from PubChem BioAssay (NCI).
This is part of a sample that, as a whole, favours compounds with a hit. Of some 83,000 tested, about 20% had one in any assay.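 The endpoint reported here, percent growth, reads 100 for growth as untreated, 0 for no net growth and -100 for all cells dead.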 Unmarked numbers belong to inactive results. Activity calls are given as the source filed them.

System: SK-MEL-5 melanoma
Experiment: NCI-60 one-dose screen, 48 h (100 = growth as untreated, 0 = no growth, -100 = all killed)
Details: 10 µM unless noted
Description: Growth inhibition of the SK-MEL-5 human tumor cell line is measured as a screen for anti-cancer activity. Cells are grown in 96 well plates and exposed to the test compound for 48 hours. Compounds are tested at a single concentration, which is 10^-5 M for most compounds. The reported endpoint is percent growth (GI% or GIPRCNT), where numbers from 0 - 100% represent growth inhibition, and numbers from -100% - 0 represent cell death. For example, a value of 40 represents 60% growth inhibition. A value of 0 means no net growth occurred over the course of the experiment. A value of -40 indicates 40% of cells at the beginning of the experiment died by the end of the experiment. A value of -100 means all cells are dead at the end of the experiment.
NCI-60 Human Tumor Cell Lines Screen was performed using the standard one-dose NCI protocol, which is described in more detail at https://dtp.cancer.gov/discovery_development/nci-60/default.htm.
Compounds with GIPRCNT values below 10 were considered active. Activity score was based on GIPRCNT using the following formula: […]
Score is 0 for GIPRCNT values of 100 or above, 50 for GIPRCNT values of 0, and 100 for GIPRCNT values of -100.

Structure (SMILES) | growth
CCCCCCCCOC(=O)c1c(C)[nH]c(/C=C2\N=C(c3ccc[nH]3)C=C2OC)c1C | -99.2% (active)
CN1C(=O)N(C)C2C1NN=c1s/c(=C\c3ccc(F)cc3)c(=O)n12 (stereo not given) | 31.7%
Oc1ccc(C2OCCO2)c2cccnc12 | 48.4%
COC(=O)c1cc(-c2cc(OC)c(OC)c(OC)c2)[nH]c1N/N=C/c1c(Cl)cccc1Cl | 58.7%
O=C(CNc1ncco1)Nc1ccc(S(=O)(=O)c2ccc(NC(=O)CNc3ncco3)cc2)cc1 | -60.4% (active)
CC(C)(C)c1ccc(C(=O)Nc2sc3c(c2C#N)CCC(=O)C3)cc1 | -69.8% (active)
CC(=O)Cc1nsc(NC(=O)c2cc(-c3cc(Cl)ccc3Cl)oc2C)n1 | 99.1%
C=C1CC[C@@H]2[C@](C)(COC(C)=O)[C@H](OC(C)=O)CC[C@@]2(C)[C@@H]1CC(Nc1ccc(S(=O)(=O)Nc2nccc(C)n2)cc1)C1=CCOC1=O (stereo not given in full) | 45%
N#CC1=C(N)Oc2c(ccc3ccccc23)C1c1cc2ccccc2n2nnnc12 (stereo not given) | 7.97% (active)
COc1ccc(C(=O)/C=C/c2ccc(Cl)cc2)cc1S(N)(=O)=O | 85.7%
CN(C)c1ccc(/C=C/C2=[N+](C)c3ccccc3C2(C)C)cc1 | -4.87% (active)
CC1(C)CCC[C@]23C(=O)O[C@](O)(C(=O)C4=C[C@@](C)(/C=C/CCCc5ccc6ccc7cccc8ccc5c6c78)CC[C@@]42O)[C@@H]13 | -96.3% (active)
Cc1c(-c2cnc3ccc(Cl)cc3c2C(=O)O)nnn1-c1ccc(Cl)cc1 | 106%
Nc1ncc(-c2ccc3ncnc(N4CCc5ccc(Cl)cc54)c3c2)cn1 | -52.2% (active)
CCCCCCCCNc1ncnc2c1ncn2Cc1nnc2c3ccccc3c(Cl)nn12 | 39.3%
N/C(=N\c1nc2ccccc2s1)NC(=O)Nc1ccccc1 | 32.5%
O=C1/C(=C/c2cccc([N+](=O)[O-])c2)COc2ccc(O)c(O)c21 | 16.7%
CCOC(=O)c1c(N)sc2cc(O)ccc12 | 104%
C=CC(=O)Nc1ccc2ncnc(Nc3cccc(NS(=O)(=O)CCC)c3Cl)c2c1 | 52.4%
CCN(CC)c1ccc(/C=N/NC(=O)c2ccccc2Nc2ccnc(C(F)(F)F)c2)c(O)c1 | 3.96% (active)

Structure (SMILES) | growth
CC(C)(C)n1cc(-c2ccnc(NCCNS(=O)(=O)c3ccc(Br)cc3)c2)c(-c2cccc(O)c2)n1 | -19% (active)
Cc1nc2c(c(-c3ccccc3)n1)Cc1c(ccc3ccccc13)O2 | 70.8%
CNC(=O)c1cc(Oc2cccc3nc(NC(=O)Nc4ccc(F)cc4F)ccc23)ccn1 | 22.7%
CC(C)(C)[C@H](OCc1cn([C@H]2C[C@@H](O)[C@@H](CO)O2)c(=O)[nH]c1=O)c1ccc(C#Cc2ccccc2)cc1[N+](=O)[O-] | 75.4%
O=C1OCC2=C1C(c1cccc(F)c1)c1cc3c(cc1N2CCO)CCC3 (stereo not given) | -1.4% (active)
CC(C)n1nc(-c2ccc3oc(N)nc3c2)c2c(N)ncnc21 | -40.3% (active)
CN(C)CCCN(CCC1CCCCC1)CCC1CCCCC1 | -82.1% (active)
CCOC(=O)CC1CSC(N/N=C(/C)c2cccc(C(F)(F)F)c2)=N1 (stereo not given) | 105%
CCCCCCCC/C=C\CCCCCCCCOc1ccc(CC(=O)NCC[N+]2(C)CCCC2)cc1 | 79.5%
CCOC(=O)C1=CCC(n2cc(F)c(=O)[nH]c2=O)O1 (stereo not given) | 104%
CN1CCN(c2ccc(Nc3ncc4[nH]c(=O)n(Cc5ccccc5N)c4n3)cc2)CC1 | 101%
CCOc1ccc(N2C(=O)CCSC2=S)cc1 | 98.9%
COc1cccc2cc(N(C)c3nc(C)nc4c3CCC4)ccc12 | -35.5% (active)
COc1ccc(-n2c(=O)n(-c3ccc(-c4nc5ccc(F)cc5s4)cc3)c(=O)c3cccnc32)cc1 | 101%
CNC(=O)c1cc(Oc2ccc3nc(NC(=O)Nc4ccc(F)cc4F)sc3c2)ccn1 | 39%
COc1nc2ccccc2cc1/C=C1/C=C(c2ccccc2)NC1=O | 39.4%
CSc1nc(CC(C)C)c(C#N)c(=O)n1C | 70.9%
CCN=c1sc2c(n1NC(=O)c1cc3ccc1CCc1ccc(cc1)CC3)C(=O)c1ccccc1C2=O | -96.9% (active)
COc1ccc(C(=O)/C=C/Nc2cc(-c3ccccc3)nn2-c2ccccc2)cc1 | 93%
Oc1cccc(-c2nc(-c3n[nH]c(=S)n3-c3ccccc3)cc3c2[nH]c2ccccc23)c1 | 9.76% (active)
